High-throughput results deposited in PubChem by The Scripps Research Institute Molecular Screening Center.
FBW7 act – human FBW7 E3 ligase activation, primary screen | Q969H0 | AlphaScreen FBW7–phospho-cyclin E peptide binding, activator screen | normalized activity (activation), % at 26.1 µM | hit rate 0.13% among 650,000 | AID 1259310; in the data active = normalized activity above about 1.9%;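 also: purified mutant Fbw7 with reduced substrate affinity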
MITF inh – human MITF inhibition, primary screen | O75030 | AlphaScreen MITF homodimerization, bead proximity signal | inhibition, % at 2.6 µM | hit rate 0.91% among 650,000 | AID 1259374; in the data active = inhibition above about 50%;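 also: 0% = vehicle wells with protein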
GPR151 activ – activates the human receptor GPR151 | Q8TDV0 | PathHunter beta-arrestin GPR151 cells, luminescence | activation, % at 11.2 µM | hit rate 1% among 650,000 | AID 1508602; in the data active = activation above about 4.9%;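 also: 0% = median of compound wells and 100% = cells with positive control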
Target sequence (Q8TDV0 whole entry, looked up): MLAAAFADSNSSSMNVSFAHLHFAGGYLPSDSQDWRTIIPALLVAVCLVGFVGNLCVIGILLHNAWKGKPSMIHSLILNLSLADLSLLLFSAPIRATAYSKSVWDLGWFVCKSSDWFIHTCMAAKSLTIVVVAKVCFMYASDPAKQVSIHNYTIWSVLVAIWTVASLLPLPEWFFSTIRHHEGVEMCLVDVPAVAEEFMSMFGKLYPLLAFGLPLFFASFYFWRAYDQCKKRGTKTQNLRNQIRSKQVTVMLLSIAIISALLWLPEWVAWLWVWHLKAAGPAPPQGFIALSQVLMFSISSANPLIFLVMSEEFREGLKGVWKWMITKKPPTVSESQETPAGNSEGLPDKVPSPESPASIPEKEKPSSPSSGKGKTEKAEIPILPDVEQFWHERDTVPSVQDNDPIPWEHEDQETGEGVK
TEAD-YAP block – TEAD-YAP interaction inhibition; HEK-TIYL cells, TEAD-Gal4/YAP UAS-luciferase luminescence; inhibition, % at 9.12 µM; hit rate 1.4% among 640,000; AID 1259422; in the data active = inhibition above about 32%;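 also: 0% = median of test compound wells and 100% = reference inhibitor wells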
GPR151 conf act – human GPR151 activation, confirmation screen. activation, % at 11.2 µM. GPR151 PathHunter beta-arrestin cells, luminescence, 90 min; % of EA-reagent control over plate median. AID 1508609. 6,700 tested, under 10 active. shares compounds with GPR151 activ;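 active = mean percent activation across replicates above the confirmation screen cutoff of 4.91%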
GPR119 ag – activates human GPR119 in a GPR151 counter-screen; shares compounds with GPR151 activ; GPR119 PathHunter beta-arrestin cells, luminescence, 90 min; 0 = compound-well median, 100 = enzyme-acceptor control; activation, % at 11.2 µM; hit rate 0.3% among 6,700; AID 1508611;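 active = mean percent activation in the counterscreen above 29.09%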;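 also: counterscreen on off-target GPR119 to flag nonselective hits from the GPR151 activator screen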
Active calls of the source: *; ! = not confirmed by another sample. Hits are enriched below; roughly 3.5% of the tested compounds scored in any of these assays.

Screening CCOCCOC(=O)C1=C(C)NC2=C(C(=O)CC(c3cccs3)C2)C1c1cccs1 (stereo unspecified) returned FBW7 act 0.1, MITF inh -4.5, GPR151 activ -0.9 and TEAD-YAP block 14.0.
`COCCCn1c(C23CC4CC(CC(C4)C2)C3)cn2c3c(=O)n(C)c(=O)n(C)c3nc12` gave FBW7 act -0.1, MITF inh 4.5, GPR151 activ 0.3 and TEAD-YAP block -10.3.
For Cn1c(=S)oc2cc(S(=O)(=O)N3CCCCCC3)ccc21 the results were FBW7 act 0.0, MITF inh 9.2, GPR151 activ 1.6 and TEAD-YAP block 0.9.
Cc1ccccc1N1C(=O)c2ccc(Oc3ccc([N+](=O)[O-])cc3)cc2C1=O was read as FBW7 act -0.1, MITF inh 10.3, GPR151 activ -0.3 and TEAD-YAP block 4.1.
Screening CCCCCC(=O)Oc1ccc(-c2cnc3ccccc3n2)cc1 returned FBW7 act 0.8, MITF inh 15.1, GPR151 activ -0.9 and TEAD-YAP block 6.6.
`CN(CCO)C(=O)c1cc(COc2cccc3cnccc23)on1` gave FBW7 act 0.2, MITF inh 19.1, GPR151 activ 6.7*, TEAD-YAP block -5.0, GPR151 conf act 1.2 and GPR119 ag -2.6.
Screening COc1ccc(OC(=O)c2cc3cc(Br)cc(Br)c3oc2=O)cc1 returned FBW7 act 0.0, MITF inh 3.4, GPR151 activ -1.7 and TEAD-YAP block 10.6.
Screening N#C/C(=C\c1ccc(-c2ccccc2C#N)o1)C(N)=S returned FBW7 act 0.0, MITF inh -0.2, GPR151 activ 6.0*, TEAD-YAP block 1.2, GPR151 conf act 0.1 and GPR119 ag 1.5.
Cc1ccc(C(=O)NC(C(=O)O)C(C)C)cc1 (stereo unspecified) was read as FBW7 act 0.1, MITF inh 9.0, GPR151 activ 7.8*, TEAD-YAP block 9.3, GPR151 conf act 0.1 and GPR119 ag -3.0.
Screening COC(=O)C(Cc1cc(Cl)ccc1Cl)SC#N (stereo unspecified) returned FBW7 act 0.1, MITF inh 22.8, GPR151 activ 9.7*, TEAD-YAP block -2.9, GPR151 conf act -1.0 and GPR119 ag -11.9.
`COc1ccc(/C=C2\SC(=Nc3ccc(O)cc3)NC2=O)cc1` gave FBW7 act -0.1, MITF inh -15.9, GPR151 activ 1.3 and TEAD-YAP block 7.6.
`COc1ccc(-c2cccc(C(=O)NCc3nc4ccccc4[nH]3)c2)cc1` gave FBW7 act 0.0, MITF inh 6.9, GPR151 activ 0.1 and TEAD-YAP block -12.1.
COc1ccc(OC)c(CN2CCC(O)CC2)c1 was read as FBW7 act 0.1, MITF inh 36.6, GPR151 activ -0.5 and TEAD-YAP block -4.2.
`C[N+](C)(C)C/C=C1/COCO1` gave FBW7 act 0.1, MITF inh 11.4, GPR151 activ 13.5*, TEAD-YAP block 2.2, GPR151 conf act -1.0 and GPR119 ag -8.2.
For O=C1NC(=O)C(=Cc2ccc(OS(=O)(=O)c3ccc(Cl)cc3)cc2)C(=O)N1 the results were FBW7 act -0.1, MITF inh 13.4, GPR151 activ -0.8 and TEAD-YAP block -5.2.
Screening OC(CNC1CCCC1)COc1ccc2c(c1)CCC2 (stereo unspecified) returned FBW7 act -0.2, MITF inh -7.7, GPR151 activ 12.0*, TEAD-YAP block 8.6, GPR151 conf act -1.4 and GPR119 ag -10.5.
O=[N+]([O-])c1ccc(Cc2nnc(-c3ccc(F)cc3)o2)cc1 was read as FBW7 act 0.5, MITF inh 21.1, GPR151 activ -0.5 and TEAD-YAP block -35.6.
For O=C1CC(Sc2nc3ccccc3s2)C(=O)N1c1ccc(Cl)cc1Cl (stereo unspecified) the results were FBW7 act 0.0, MITF inh -0.1, GPR151 activ -0.7 and TEAD-YAP block 0.6.
Screening CN1CCN(C(=O)c2ccc(-c3nc(NCc4cccc(C(F)(F)F)c4)c4ncn(Cc5ccc(C(F)(F)F)cc5)c4n3)cc2)CC1 returned FBW7 act 0.2, MITF inh -3.9, GPR151 activ 10.8*, TEAD-YAP block 0.2, GPR151 conf act 1.1 and GPR119 ag -6.8.
CNC(=O)OCc1ccc(-c2ccc(Cl)cc2)o1 was read as FBW7 act 0.0, MITF inh 0.3, GPR151 activ 5.9*, TEAD-YAP block -11.4, GPR151 conf act 0.4 and GPR119 ag 7.3.
For Cc1c(-c2ccccc2)sc2nc[nH]c(=O)c12 the results were FBW7 act 0.2, MITF inh 7.1, GPR151 activ 12.5*, TEAD-YAP block -15.5, GPR151 conf act -0.5 and GPR119 ag -7.9.
Cc1[nH]c(-c2ccc(F)cc2)cc1C(=O)N1CCOCC1 was read as FBW7 act 0.1, MITF inh -8.0, GPR151 activ 5.8*, TEAD-YAP block -11.7, GPR151 conf act 0.1 and GPR119 ag 0.1.
`COCCNC(=O)c1cccc(OC2CCN(Cc3ccc(F)c(OC)c3)CC2)c1` gave FBW7 act -0.1, MITF inh 15.3, GPR151 activ -0.4 and TEAD-YAP block 1.1.
`O=S(=O)(NN=C1CCCCCC1)c1ccccc1` gave FBW7 act -0.1, MITF inh 2.7, GPR151 activ 15.0*, TEAD-YAP block 11.0, GPR151 conf act -1.1 and GPR119 ag -6.4.
For Cc1c(Cl)cccc1NC(=O)c1nn2c(C(F)(F)F)cc(-c3cccs3)nc2c1Br the results were FBW7 act 0.3, MITF inh -5.9, GPR151 activ 0.1 and TEAD-YAP block 2.0.
`COc1cc(Nc2nc(NCc3cccnc3)nc3c2ncn3CCN2CCCC2=O)cc(OC)c1OC` gave FBW7 act 0.0, MITF inh -3.6, GPR151 activ 5.0*, TEAD-YAP block -3.7, GPR151 conf act -0.5 and GPR119 ag -7.1.
For CCOc1ccccc1C(=O)N1CCC(c2nc3ccc(C)cc3[nH]2)CC1 the results were FBW7 act 0.0, MITF inh 10.8, GPR151 activ -1.3 and TEAD-YAP block -5.4.
For CCOC(=O)[C@H](CCc1ccccc1)N[C@@H](C)C(=O)N1[C@H](C(=O)O)C[C@@H]2CCC[C@@H]21 the results were FBW7 act -0.1, MITF inh -2.6, GPR151 activ 7.0*!, TEAD-YAP block 6.6, GPR151 conf act 1.6 and GPR119 ag 11.5.
COc1ccc(C(=O)Oc2cc(N)n(S(=O)(=O)c3ccc(C)cc3)n2)cc1OC was read as FBW7 act 0.0, MITF inh 8.3, GPR151 activ 6.3*, TEAD-YAP block 4.5, GPR151 conf act 0.5 and GPR119 ag 10.5.
Cc1ccc(-c2nc(CSCC(=O)N3CCOCC3)c(C)o2)cc1 was read as FBW7 act -0.2, MITF inh -18.1, GPR151 activ 5.0*, TEAD-YAP block -11.4, GPR151 conf act 0.9 and GPR119 ag -6.0.
For COc1cc2c(cc1OC)C(COc1ccc(F)cc1)N(C(=O)/C=C/c1cc(OC)c(OC)c(OC)c1)CC2 (stereo unspecified) the results were FBW7 act -0.1, MITF inh 4.7, GPR151 activ 6.3*, TEAD-YAP block 6.7, GPR151 conf act 1.1 and GPR119 ag 10.3.
